Source: PubChem BioAssay (National Center for Advancing Translational Sciences (NCATS))
Compounds with a hit are over-represented: about 12% of the library has one in this group of screens.
Sfp inh: Sfp phosphopantetheinyl transferase inhibition | hit rate 3.5% among 310,000 | Biochemical Sfp PPTase activity, qHTS | Potency, µM, hits mostly inhibitors | AID 1490 | Q9F4F7;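 note: the enzyme is Sfp with the accession as filed and its product quenches rhodamine fluorescence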
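After 15 min at room temperature with compound, 15 nM Sfp received 5 uM rhodamine-CoA plus 12.5 uM BHQ-2-ybbR (50 mM Hepes pH 7.6, 10 mM MgCl2). Rate came from the fluorescence difference over 30 min, ex 525/em 598 nm.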
JMJD2A Tudor: blocks the human JMJD2A Tudor domain. O75164. AlphaScreen JMJD2A-Tudor / H3K4me3 peptide binding. Potency, µM (titrated, usually from 114 µM), actives largely listed as inhibitors. hit rate 4.4% among 390,000; note: nearly all actives have a fitted effect of over 50% in size
HP1b binding inh: HP1-beta chromodomain-methylated histone interaction inhibition; hit rate 0.56% among 390,000; AlphaScreen HP1-beta / biotin-H3K9me3 peptide binding; P83916; AID 540317; Potency, µM (titrated, usually from 114 µM), usual class: inhibitors; note: nearly all actives have a fitted effect of over 70% in size
Target sequence (P83916 whole entry, looked up): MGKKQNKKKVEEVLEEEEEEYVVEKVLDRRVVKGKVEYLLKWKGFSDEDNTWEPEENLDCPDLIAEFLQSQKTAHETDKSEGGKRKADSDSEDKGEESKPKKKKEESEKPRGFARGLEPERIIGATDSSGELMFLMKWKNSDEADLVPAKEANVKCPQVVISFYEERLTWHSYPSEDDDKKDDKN
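HP1-beta protein (50 nM final) preincubated 30 min at room temperature with biotinylated H3(1-18)K9me3 peptide (50 nM) in PBS pH 7.4, 0.01% Tween-20, then compound added for 30 min. AlphaScreen streptavidin donor/nickel chelate acceptor beads (10 ug/mL final), 30 min dark, luminescence read.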
BAZ2B block: blocks human BAZ2B | Q9UIF8 | AlphaScreen BAZ2B-H3K14Ac peptide displacement | Potency, µM (doses to about 114 µM), actives largely listed as inhibitors | hit rate 4.4% among 360,000 | AID 504333; note: nearly all actives have a fitted effect of over 60% in size
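BAZ2B (50 nM) with biotin-H3(5-23)K14Ac peptide (50 nM) in PBS pH 7.4, 0.01% Tween-20, preformed 30 min, then compound 30 min at room temperature; top concentration 110uM. AlphaScreen streptavidin donor/nickel chelate acceptor beads (10 ug/mL final), 20 min dark, signal read.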
G9a inh: blocks human histone lysine methyltransferase G9a; Q96KQ7; G9a H3K9 monomethylation, AlphaScreen, 2 h; Potency, µM (highest dose often 102 µM), most hits filed as inhibitors; hit rate 8.8% among 350,000; AID 504332; note: nearly all actives have a fitted effect of over 75% in size
Target sequence (Q96KQ7 913-1193 limits assumed): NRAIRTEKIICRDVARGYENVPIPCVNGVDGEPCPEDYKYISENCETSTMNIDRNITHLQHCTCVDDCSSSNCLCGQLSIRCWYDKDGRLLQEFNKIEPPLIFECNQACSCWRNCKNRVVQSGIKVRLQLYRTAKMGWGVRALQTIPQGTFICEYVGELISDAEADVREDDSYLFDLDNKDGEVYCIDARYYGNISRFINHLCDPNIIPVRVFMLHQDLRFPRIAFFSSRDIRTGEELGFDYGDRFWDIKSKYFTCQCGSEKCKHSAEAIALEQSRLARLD
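AlphaScreen detection with an anti-monomethyl H3K9 antibody quantified product after a 2 h room-temperature reaction containing 500 nM biotinylated H3K9 peptide, 20 µM SAM and 20 nM enzyme, which had been preincubated 15 min with compound.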
A number is an active result; [ ] = remark or other dose. Calls come from the whole dose curve; as a rule, active = well fitted curve in the direction sought with a large enough effect; inconclusive = small, poorly fitted or top-dose-only effect, or another doubt; inactive = no such curve, though single readings can be large; an effect the other way counts as inactive or inconclusive.

For CCCc1cc(=O)[nH]c(SCC(=O)C(C)(C)C)n1 the results were Sfp inh inactive, JMJD2A Tudor inactive, HP1b binding inh inactive, BAZ2B block inactive and G9a inh 71µM.
Screening COc1ccc2[nH]c(C)c(CCNS(=O)(=O)c3cc(F)ccc3OC)c2c1 returned JMJD2A Tudor inconclusive, HP1b binding inh inactive, BAZ2B block inconclusive and G9a inh inactive.
`O=C(/C=C/c1cccc(Cl)c1)N1CCC(Cc2ccccc2)CC1` gave Sfp inh inactive, JMJD2A Tudor inactive, HP1b binding inh inactive, BAZ2B block inactive and G9a inh inactive.
CNC1=C([N+](=O)[O-])CC([N+](=O)[O-])=C(N2CCNCC2)N1C was read as Sfp inh inactive, JMJD2A Tudor inactive, HP1b binding inh inactive, BAZ2B block inactive and G9a inh 45µM.
O=C1CC(c2ccccc2)n2nc(NC(=O)c3ccccn3)nc2N1 (stereo not given) was read as Sfp inh inconclusive, JMJD2A Tudor 7.9µM, HP1b binding inh inactive, BAZ2B block inactive and G9a inh inactive.
COc1cccc(S(=O)(=O)NCc2ccc(C(=O)NCC3CCCO3)cc2)c1 (stereo not given) was read as Sfp inh inactive, JMJD2A Tudor inactive, HP1b binding inh inactive, BAZ2B block inactive and G9a inh inactive[12.7 µM].
`Cc1ccc(-n2nnnc2SCC(=O)Nc2ccccc2N2CCCCC2)cc1C` gave Sfp inh inactive, JMJD2A Tudor inactive, HP1b binding inh inactive, BAZ2B block inactive and G9a inh inactive.
For O=C(CCS(=O)(=O)c1ccccc1)Nc1nnc(C(F)(F)F)s1 the results were Sfp inh inactive, JMJD2A Tudor inactive, HP1b binding inh inactive, BAZ2B block inconclusive and G9a inh 40µM.
`Cn1c(=O)c(C(=O)NNC(=O)c2ccc(Br)cc2)c(O)c2ccccc21` gave Sfp inh inactive, JMJD2A Tudor inactive, HP1b binding inh inactive, BAZ2B block inactive and G9a inh inactive.
Cc1nn(-c2ccc(C(=O)O)cc2)c(N)c1-c1ccccc1 was read as Sfp inh inactive, JMJD2A Tudor inactive[11.4 µM], HP1b binding inh inactive, BAZ2B block inactive and G9a inh inactive.
CN1CCN(CCOc2ccc(-c3ccccc3)cc2)CC1 was read as Sfp inh inactive, JMJD2A Tudor inactive, HP1b binding inh inactive, BAZ2B block inconclusive and G9a inh 50µM.
For Cc1cccc(N=C2NC(=O)/C(=C3/C(=O)N(C)c4ccccc43)S2)c1C the results were Sfp inh inactive, JMJD2A Tudor inactive, HP1b binding inh inactive, BAZ2B block inactive and G9a inh inconclusive.
`CCN1CCc2c(sc(N)c2C#N)C1` gave Sfp inh inactive, JMJD2A Tudor inactive[11.4 µM], HP1b binding inh inactive, BAZ2B block inactive and G9a inh inactive[12.7 µM].
Screening CCCN1Cc2cccc(C(=O)N3CCN(c4cc(Cl)ccc4C)CC3)c2C1=O returned Sfp inh inactive, JMJD2A Tudor inactive, HP1b binding inh inactive, BAZ2B block inactive and G9a inh inactive.
Screening O=C(Nc1cccc2ncccc12)c1ccc(Cl)cc1 returned Sfp inh inactive, JMJD2A Tudor 3.16µM, HP1b binding inh inconclusive, BAZ2B block 11.2µM and G9a inh 7.08µM.
For O=[N+]([O-])c1cc([N+](=O)[O-])c(Oc2cccc3ccccc23)cc1NN1CCCCC1 the results were JMJD2A Tudor inconclusive and HP1b binding inh inactive.
O=C(NCc1ccccc1)c1nc[nH]c1C(=O)N1CCN(c2ccccc2)CC1 was read as JMJD2A Tudor inactive, HP1b binding inh inactive, BAZ2B block inconclusive and G9a inh inactive[2.33 µM].
Screening CCC(CC)NCc1ccc2c(c1)c1ccccc1n2CC returned Sfp inh 50µM, JMJD2A Tudor 20µM, HP1b binding inh inconclusive, BAZ2B block 45µM and G9a inh inactive[12.7 µM].
For Cc1c(C(=O)Oc2cccc3cccnc23)cccc1[N+](=O)[O-] the results were Sfp inh inactive, JMJD2A Tudor 45µM, HP1b binding inh inconclusive, BAZ2B block 14µM and G9a inh inconclusive.
COc1cccc(C(=O)CSc2nnc(CNS(C)(=O)=O)n2-c2ccc(C)cc2)c1 was read as Sfp inh inactive, JMJD2A Tudor 18µM, HP1b binding inh inconclusive, BAZ2B block inactive and G9a inh 18µM.
For COc1ccc(C(C(=O)Nc2ccc(C(C)C)cc2)N(Cc2ccco2)C(=O)CC2NC(=O)NC2=O)cc1 (stereo not given) the results were Sfp inh inactive, JMJD2A Tudor inactive, HP1b binding inh inactive, BAZ2B block 39.8µM and G9a inh 8.91µM.
For O=C1CC(SCc2nc3ccccc3[nH]2)C(=O)N1c1cccc(Cl)c1 (stereo not given) the results were Sfp inh inactive, JMJD2A Tudor inactive, HP1b binding inh inactive, BAZ2B block inactive and G9a inh 18µM.
CCN(CC)c1ccc(NC(=O)c2ccccc2F)cc1S(=O)(=O)Nc1ccccc1OC was read as Sfp inh 14µM, JMJD2A Tudor inconclusive, HP1b binding inh inconclusive, BAZ2B block inactive and G9a inh 6.3µM.
Screening O=S(=O)(c1ccc(F)cc1)N1CCC(N2CCCC2)CC1 returned Sfp inh inactive, JMJD2A Tudor 20µM, HP1b binding inh inconclusive, BAZ2B block inconclusive and G9a inh inconclusive.
Screening COc1ccc(-c2ccc(CCC(=O)O)n2-c2ccccc2OC)cc1 returned Sfp inh inactive, JMJD2A Tudor inactive, HP1b binding inh inactive, BAZ2B block inconclusive and G9a inh inconclusive.
Screening COc1cccc(NC(=S)/C(=C(\[O-])c2ccc(C)c([N+](=O)[O-])c2)[n+]2ccccc2)c1 returned Sfp inh 56µM, JMJD2A Tudor inconclusive, HP1b binding inh inactive, BAZ2B block inconclusive and G9a inh inconclusive.
`CCOc1ccc2nc3sc(C(=O)N4CCOCC4)c(N)c3cc2c1` gave Sfp inh 31.6µM, JMJD2A Tudor inactive, HP1b binding inh inactive, BAZ2B block inactive and G9a inh inconclusive.
`O=C1CSC(=S)N1N=C1CCCCCC1` gave Sfp inh 18µM, JMJD2A Tudor inactive, HP1b binding inh inactive, BAZ2B block inactive and G9a inh inconclusive.
Screening C=C(C)Cn1c(-c2ccncc2)n[nH]c1=S returned Sfp inh inconclusive, JMJD2A Tudor 50µM, HP1b binding inh inactive, BAZ2B block inconclusive and G9a inh 14µM.
`O=C(Oc1ccc(Br)cc1C(=S)N1CCCCC1)c1cc([N+](=O)[O-])cc([N+](=O)[O-])c1` gave Sfp inh inactive, JMJD2A Tudor inconclusive, HP1b binding inh inconclusive, BAZ2B block inconclusive and G9a inh inconclusive.
Screening CN(Cc1cccc(F)c1)C(=O)C1CC(=O)N(c2ccc3c(c2)OCCO3)C1 (stereo not given) returned JMJD2A Tudor inactive and HP1b binding inh inactive.
For COc1ccc(-c2csc(Nc3ncccc3C)n2)cc1OC the results were Sfp inh inactive, JMJD2A Tudor inconclusive, HP1b binding inh inactive, BAZ2B block inconclusive and G9a inh inconclusive.
